The source of these data is the supplement of paper PMC4840960.

In experiment [1] the test system is E18 rat cortical neuron-glia co-culture. The experiment in a line: fiber score / MBP score (myelination specific beyond OL differentiation) (ratio); higher = more myelination-specific MBP alignment. The conditions noted are these: treatment time: 8 days (DIV5-DIV13). In short, it runs like this: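 Reported values are fiber score (continuous MBP fiber length per Olig2+ nucleus) divided by MBP score (thresholded MBP area × intensity per Olig2+ nucleus). They come from primary E18 rat cortical co-cultures treated with library compounds at 1 or 5 µM in myelination medium from DIV5 to DIV13, then fixed in 4 % paraformaldehyde, immunostained for MBP and Olig2 with DAPI, and analysed over four 10X fields per well in duplicate wells.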

Experiment [2] has the same test system. In words: myelination (MBP fiber length per Olig2+ nucleus), % of 1 µM DAPT response (DMSO = 0) (% of DAPT); higher = more myelination, active = 50 or more. Particulars: treatment time: 8 days (DIV5-DIV13). The gist of the method: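 Rat cortical co-cultures from E18 tissue were dissociated with papain and plated at 20,000 cells/well on 96-well plates coated with poly-d-lysine/laminin. From DIV5 to DIV13, library compounds were added at 1 or 5 µM in myelination medium. After fixation in 4 % paraformaldehyde, cultures were immunostained for MBP and Olig2 and counterstained with DAPI, and four 10X fields were analysed in each of duplicate wells. The myelination value is the length of continuous straight MBP fibers per Olig2+ nucleus, normalised so that 0.1 % DMSO is 0 and a 1 µM positive control is 100.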

Consider `Cc1ccnc2c1NC(=O)c1cccnc1N2C1CC1` [Nevirapine], for which the results for the “fiber score / MBP score” value in experiment [1] (1 µM) and in experiment [1] (5 µM) were 0.687 and 0.851, respectively. In addition, the myelination in experiment [2] (1 µM) was -18.6 (inactive); in experiment [2] (5 µM), -6.68 (inactive).

Turning to `Cn1nnc2c(C(N)=O)ncn2c1=O` [Temozolomide], the “fiber score / MBP score” value in experiment [1] (1 µM) is 0.532; in experiment [1] (5 µM) it was 0.773. The results for the myelination in experiment [2] (1 µM) and in experiment [2] (5 µM) were -29.3 (inactive) and -12.8 (inactive), respectively.

For `CCN1CCCC1CNC(=O)c1cc(S(=O)(=O)CC)ccc1OC` (configuration not stated) [Sultopride], the results for the “fiber score / MBP score” value in experiment [1] (1 µM) and in experiment [1] (5 µM) were 0.758 and 0.461, respectively. The myelination in experiment [2] (1 µM) was -20.9 (inactive); in experiment [2] (5 µM) it was -59.3 (inactive).

For the compound `CCN1CC(CCN2CCOCC2)C(c2ccccc2)(c2ccccc2)C1=O` (configuration not stated) [Doxapram], the entries for the “fiber score / MBP score” value in experiment [1] (1 µM) and in experiment [1] (5 µM) were 0.83 and 0.769, respectively. The results for the myelination in experiment [2] (1 µM) and in experiment [2] (5 µM) were -10.9 (inactive) and -11 (inactive), respectively.

With `O=C(O)CCc1nc(-c2ccccc2)c(-c2ccccc2)o1` [Oxaprozin], the “fiber score / MBP score” value came out at 0.677 in experiment [1] (1 µM) and 0.752 in experiment [1] (5 µM). The myelination in experiment [2] (1 µM) is -17 (inactive); in experiment [2] (5 µM), -14 (inactive).

As to `CC1=C(/C=C/C(C)=C/C=C/C(C)=C/C(=O)O)C(C)(C)CCC1` [Retinoic Acid], the “fiber score / MBP score” value was found to be 0.93 in experiment [1] (1 µM) and 0.533 in experiment [1] (5 µM). Moreover, the values for the myelination in experiment [2] (1 µM) and in experiment [2] (5 µM) were -3.28 (inactive) and -10.5 (inactive), respectively.

As to `O=C(O)Cc1ccccc1Nc1c(Cl)cccc1Cl` [Diclofenac], the results for the “fiber score / MBP score” value in experiment [1] (1 µM) and in experiment [1] (5 µM) were 0.824 and 0.883, respectively. Moreover, the myelination is -25.4 (inactive) in experiment [2] (1 µM) and -15.6 (inactive) in experiment [2] (5 µM).

For `O=C1C(CC[S+]([O-])c2ccccc2)C(=O)N(c2ccccc2)N1c1ccccc1` (configuration not stated) [Sulfinpyrazone], the figures for the “fiber score / MBP score” value in experiment [1] (1 µM) and in experiment [1] (5 µM) were 1.18 and 0.857, respectively. For the same compound, the results for the myelination in experiment [2] (1 µM) and in experiment [2] (5 µM) were -0.801 (inactive) and -7.44 (inactive), respectively.

For `CCc1oc2ccccc2c1C(=O)c1cc(Br)c(O)c(Br)c1` [Benzbromarone], the “fiber score / MBP score” value in experiment [1] (1 µM) stood at 0.764; in experiment [1] (5 µM), 0.919. Besides, the values for the myelination in experiment [2] (1 µM) and in experiment [2] (5 µM) were -8.31 (inactive) and -9.52 (inactive), respectively.

As for `O=C(O[C@@H]1C[C@@H]2C[C@H]3C[C@H](C1)N2CC3=O)c1c[nH]c2ccccc12` [Dolasetron], the figures for the “fiber score / MBP score” value in experiment [1] (1 µM) and in experiment [1] (5 µM) were 0.649 and 0.701, respectively. Moreover, the myelination is -3.78 (inactive) in experiment [2] (1 µM) and -14.7 (inactive) in experiment [2] (5 µM).

On to `OC(c1cc(C(F)(F)F)nc2c(C(F)(F)F)cccc12)C1CCCCN1` (configuration not stated) [Mefloquine], for which the entries for the “fiber score / MBP score” value in experiment [1] (1 µM) and in experiment [1] (5 µM) were 0.726 and 0.574, respectively. For the same compound, the myelination in experiment [2] (1 µM) is -11.1 (inactive); in experiment [2] (5 µM), -31.7 (inactive).

As to `CC(=O)OCC[N+](C)(C)C` [Acetylcholine], the “fiber score / MBP score” value in experiment [1] (1 µM) is 0.236; in experiment [1] (5 µM), 0.34. In addition, the myelination in experiment [2] (1 µM) was -17.4 (inactive); in experiment [2] (5 µM) it was -15.1 (inactive).

For the compound `CN(C)CCC(c1ccc(Br)cc1)c1ccccn1` (configuration not stated) [Brompheniramine], the entries for the “fiber score / MBP score” value in experiment [1] (1 µM) and in experiment [1] (5 µM) were 0.611 and 0.693, respectively. The myelination in experiment [2] (1 µM) is -14.9 (inactive); in experiment [2] (5 µM), -12.4 (inactive).

`C[C@]12CC[C@@H]3c4ccc(O)cc4CC[C@H]3[C@@H]1CC[C@@H]2O` [Estradiol]: the “fiber score / MBP score” value in experiment [1] (1 µM) stood at 0.747; in experiment [1] (5 µM) it was 0.62. Moreover, the myelination in experiment [2] (1 µM) was -24.6 (inactive); in experiment [2] (5 µM), -35.3 (inactive).

In the case of `Cc1occc(=O)c1O` [Maltol], the “fiber score / MBP score” value amounted to 0.739 in experiment [1] (1 µM) and 0.672 in experiment [1] (5 µM). Also, the myelination is -10.1 (inactive) in experiment [2] (1 µM) and -13.4 (inactive) in experiment [2] (5 µM).

Regarding `CC[C@H]1OC(=O)[C@H](C)[C@@H](O[C@H]2C[C@@](C)(OC)[C@@H](O)[C@H](C)O2)[C@H](C)[C@@H](O[C@@H]2O[C@H](C)C[C@H](N(C)C)[C@H]2O)[C@](C)(O)C[C@@H](C)CN(C)[C@H](C)[C@@H](O)[C@]1(C)O` [Azithromycin], the “fiber score / MBP score” value in experiment [1] (1 µM) was 0.707; in experiment [1] (5 µM), 0.488. Moreover, the myelination is -7.57 (inactive) in experiment [2] (1 µM) and -11.8 (inactive) in experiment [2] (5 µM).

Consider `C#C[C@]1(O)CC[C@H]2[C@@H]3CCc4cc(OC)ccc4[C@H]3CC[C@@]21C` [Mestranol], for which the “fiber score / MBP score” value turned out to be 0.724 in experiment [1] (1 µM) and 0.298 in experiment [1] (5 µM). The myelination in experiment [2] (1 µM) was -6.5 (inactive); in experiment [2] (5 µM), -18 (inactive).

As for `CN1CCN(c2nc3cc(C(F)(F)F)ccc3n3cccc23)CC1`, the “fiber score / MBP score” value in experiment [1] (1 µM) came out at 0.707; in experiment [1] (5 µM) it was 0.682. Moreover, the myelination in experiment [2] (1 µM) is -2.34 (inactive); in experiment [2] (5 µM), -20.7 (inactive).

For the compound `CCc1nc(N)nc(N)c1-c1ccc(Cl)cc1` [Pyrimethamine], the results for the “fiber score / MBP score” value in experiment [1] (1 µM) and in experiment [1] (5 µM) were 1.86 and 2.19, respectively. Also, the myelination in experiment [2] (1 µM) is 398 (active); in experiment [2] (5 µM), 655 (active).

Regarding `NC(=O)c1cccnc1` [Niacinamide], the “fiber score / MBP score” value was 0.96 in experiment [1] (1 µM) and 0.901 in experiment [1] (5 µM). The myelination in experiment [2] (1 µM) is -7.93 (inactive); in experiment [2] (5 µM), -4.86 (inactive).

Consider `CCOC(=O)O[C@]1(C(=O)OCCl)CC[C@H]2[C@@H]3CCC4=CC(=O)C=C[C@]4(C)[C@H]3[C@@H](O)C[C@@]21C` [Loteprednol etabonate], for which the “fiber score / MBP score” value is 0.604 in experiment [1] (1 µM) and 0.881 in experiment [1] (5 µM). For the same compound, the results for the myelination in experiment [2] (1 µM) and in experiment [2] (5 µM) were -14.2 (inactive) and -1.58 (inactive), respectively.

On to `CC(=O)[C@@]1(O)CC[C@H]2[C@@H]3C[C@H](C)C4=CC(=O)C=C[C@]4(C)[C@@]3(F)[C@@H](O)C[C@@]21C` [Fluorometholone], for which the “fiber score / MBP score” value in experiment [1] (1 µM) turned out to be 0.809; in experiment [1] (5 µM) it was 0.856. Moreover, the values for the myelination in experiment [2] (1 µM) and in experiment [2] (5 µM) were -5.67 (inactive) and 2.04 (inactive), respectively.

With `CN1CC(=O)N2[C@H](c3ccc4c(c3)OCO4)c3[nH]c4ccccc4c3C[C@@H]2C1=O` [Tadalafil], the “fiber score / MBP score” value in experiment [1] (1 µM) was 0.799; in experiment [1] (5 µM), 0.74. For the same compound, the values for the myelination in experiment [2] (1 µM) and in experiment [2] (5 µM) were -45.7 (inactive) and -34.9 (inactive), respectively.
